# Reference: PubChem BioAssay (NCATS)
# A number with no mark means an inactive call. Records with an inconclusive call do not appear. A call without a number means that no potency is given here. Calls of active or inactive are those of the source. The call rests on the fitted dose curve; in most records, active means well fitted curve in the direction sought with a large enough effect; inconclusive means small, poorly fitted or top-dose-only effect, or another doubt; inactive means no such curve, though single readings can be large; an effect the other way counts as inactive or inconclusive.
# Assays:
# [1] = target: Glutathione peroxidase 1 (Homo sapiens) (UniProt P07203); test: Primary qHTS Assay for Inhibitors of Recombinant Selenoprotein Glutathione Peroxidase 1 (GPX1) (AID 1845191); further: nearly all actives have a fitted effect of over 65% in size
# Sequence of Glutathione peroxidase 1 (Homo sapiens) (P07203 whole entry, looked up): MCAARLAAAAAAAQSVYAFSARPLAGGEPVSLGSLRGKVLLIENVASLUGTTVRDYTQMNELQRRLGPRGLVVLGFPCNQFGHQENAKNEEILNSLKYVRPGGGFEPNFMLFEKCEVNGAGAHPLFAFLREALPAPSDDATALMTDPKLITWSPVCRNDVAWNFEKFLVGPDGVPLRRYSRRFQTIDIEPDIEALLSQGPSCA
# How it was run: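 Recombinant GPX1 (10 nM final) was preincubated with compound for 30 min at room temperature, then reacted with 1 mM GSH, 0.5 mM CHP, 0.5 mM NADPH and 100 nM glutathione reductase; NADPH fluorescence (340/450 nm) was read at 0 and 15 min.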
# [2] = target: Phospholipid hydroperoxide glutathione peroxidase GPX4 (Homo sapiens) (UniProt P36969); test: Primary qHTS Assay for Inhibitors of Recombinant Selenoprotein Glutathione Peroxidase 4 (GPX4) (AID 1845192); further: nearly all actives have a fitted effect of over 65% in size; on activity change, negative = inhibition: series mostly up to about 50 µM
# Sequence of Phospholipid hydroperoxide glutathione peroxidase GPX4 (Homo sapiens) (P36969 whole entry, looked up): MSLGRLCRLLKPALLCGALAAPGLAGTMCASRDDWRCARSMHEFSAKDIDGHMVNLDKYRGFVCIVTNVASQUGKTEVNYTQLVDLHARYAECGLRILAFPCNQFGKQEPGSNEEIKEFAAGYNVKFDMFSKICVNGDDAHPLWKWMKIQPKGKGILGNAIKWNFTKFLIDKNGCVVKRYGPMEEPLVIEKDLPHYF
# How it was run: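 GR-coupled readout: 100 nM GR, 1 mM GSH, 0.5 mM NADPH; NADPH fluorescence (ex 340/em 450 nm) read at t=0 and after 15 min RT. GPX4 200 nM, preincubated 30 min with compound; substrate 0.5 mM CHP.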
# [3] = target: Luciferin 4-monooxygenase (Photinus pyralis) (UniProt P08659); test: Primary firefly luciferase (FLuc) qHTS assay for identification of artifact compounds. (AID 1845220); further: nearly all actives have a fitted effect of over 60% in size; on activity change, negative = inhibition: series mostly up to about 54 µM
# How it was run: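 In this counter-screen for luciferase artifacts, test compounds met substrate (10 uM each luciferin and ATP) before 10 nM enzyme started the reaction. Light output was measured 5 min later.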
# [4] = Primary fluorescence-based thiol-reactive (MSTI) qHTS assay for identification of artifact compounds. (AID 1845221); further: nearly all actives have a fitted effect of over 65% in size; further: potency means the concentration at half of the fitted maximal effect;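 on activity change, negative = thiol reactive: series mostly up to about 54 µM; thiol-reactive compounds lower the probe fluorescence signal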
# How it was run: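 A multi-concentration qHTS design tested compounds against 4 uM MSTI, pH 7.4 phosphate-buffered saline. Plates were protected from light for 1 h at room temperature before imaging fluorescence.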
# [5] = test system: Nanoluciferase (engineered Oplophorus gracilirostris luciferase); test: Primary Nanoluciferase (NLuc) qHTS assay for identification of artifact compounds. (AID 1845222);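 further: NLuc secreted into diluted conditioned medium of S16 cells; series mostly up to about 54 µM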
# How it was run: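 Using secreted nanoluciferase in S16 culture medium (0.22 um filtered, 1:55 dilution), compounds were preincubated 15 min at RT. Signal was generated with Nano-Glo reagent (1:100) over 5 min.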
# [6] = NCATS anti-infectives library activity on HEK293 viability as a counter-qHTS vs the C. elegans viability qHTS (AID 1745854)
# How it was run: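 HEK293 cells, 1500 per well, exposed 24 hr at 37C in 5% CO2 to compounds in a 1:5 titration, up to 41.7 uM final. Viability read as CellTiter-Glo luminescence after 10 min at room temperature.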
# [7] = Primary redox qHTS assay for identification of artifact compounds. (AID 1845223)
# How it was run: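 Amplex Red (25 uM) and HRP (250 mU/mL) in HBSS, with compounds for 15 min, then 250 uM DTT for 30 min, room temperature, dark. Fluorescence 525/598 nm read; normalized to DMSO and 10 uM DA3003; Hill fit.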
# [8] = Viability counterscreen for antagonist of constitutive androstane receptor (CAR) against the NCATS DSHEA and TCM libraries (AID 1794837);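 further: compound exposure lasted 24 h before viability reading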
# How it was run: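 Cells: HepG2 line carrying CYP2B6 reporter and hCAR, seeded and attached 5 h. Then pin-transferred test substances plus agonist CITCO at 48 uM final; 24 h incubation; fluorogenic viability reagent, 1 h.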
# [9] = Viability counterscreen for agonist of constitutive androstane receptor (CAR) against the NCATS DSHEA and TCM libraries (AID 1794838);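 further: HepG2 cells with CYP2B6 reporter and hCAR plus 0.75 µM PK11195 antagonist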
# How it was run: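 Cell health was measured as CellTiter-Fluor signal in HepG2-CYP2B6-hCAR cells treated for 24 h with substances alongside the hCAR antagonist PK11195 (0.75 uM final).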
# [10] = target: Nuclear receptor subfamily 1 group I member 3 (Homo sapiens) (UniProt Q14994); test: Primary qHTS for agonist of constitutive androstane receptor (CAR) against the NCATS DSHEA and TCM libraries (AID 1794839);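 further: HepG2 cells expressing human CAR with a CYP2B6 reporter plus PK11195 antagonist; luciferase reporter luminescence read with ONE-Glo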
# Sequence of Nuclear receptor subfamily 1 group I member 3 (Homo sapiens) (Q14994 whole entry, looked up): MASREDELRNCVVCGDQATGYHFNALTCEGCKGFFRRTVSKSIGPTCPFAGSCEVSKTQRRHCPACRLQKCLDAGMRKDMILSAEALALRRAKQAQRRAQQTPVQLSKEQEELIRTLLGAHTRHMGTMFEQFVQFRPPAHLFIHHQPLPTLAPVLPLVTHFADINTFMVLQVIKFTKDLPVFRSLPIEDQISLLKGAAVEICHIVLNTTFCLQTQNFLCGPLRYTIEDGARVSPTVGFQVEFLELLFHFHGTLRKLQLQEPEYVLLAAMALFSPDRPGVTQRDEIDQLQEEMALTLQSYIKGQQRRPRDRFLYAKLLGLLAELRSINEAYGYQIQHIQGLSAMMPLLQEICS
# How it was run: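 qHTS, agonist mode: HepG2-CYP2B6-hCAR, 2,500 cells/well, 5 h attach; cpds + PK11195 0.75 µM final; 24 h, 37 °C, 5% CO2. Readouts: CellTiter-Fluor (405/540 nm), then ONE-Glo luminescence.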
# [11] = HepG2 viability counterscreen (readout 2: ATP content) against the NCATS DSHEA and TCM libraries (AID 1794840)
# How it was run: (§1)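 Same wells read twice: first fluorescence from cleaved GF-AFC substrate (25 uM final, 30 min, 37C) for live-cell protease, then CellTiter-Glo luminescence after 30 min at room temperature for ATP. HepG2 cells were exposed ~24 h to substances.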
# [12] = HepG2 viability counterscreen (readout 1: protease activity) against the NCATS DSHEA and TCM libraries (AID 1794841);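 further: cells exposed to compounds for about 24 h before the protease read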
# How it was run: as §1
# [13] = target: Cytochrome P450 3A4 (Homo sapiens) (UniProt P08684); test: qHTS for inhibitors of CYP3A4 against the NCATS DSHEA and TCM libraries (AID 1919971); further: potency means the concentration at half of the fitted maximal effect
# Sequence of Cytochrome P450 3A4 (Homo sapiens) (P08684 whole entry, looked up): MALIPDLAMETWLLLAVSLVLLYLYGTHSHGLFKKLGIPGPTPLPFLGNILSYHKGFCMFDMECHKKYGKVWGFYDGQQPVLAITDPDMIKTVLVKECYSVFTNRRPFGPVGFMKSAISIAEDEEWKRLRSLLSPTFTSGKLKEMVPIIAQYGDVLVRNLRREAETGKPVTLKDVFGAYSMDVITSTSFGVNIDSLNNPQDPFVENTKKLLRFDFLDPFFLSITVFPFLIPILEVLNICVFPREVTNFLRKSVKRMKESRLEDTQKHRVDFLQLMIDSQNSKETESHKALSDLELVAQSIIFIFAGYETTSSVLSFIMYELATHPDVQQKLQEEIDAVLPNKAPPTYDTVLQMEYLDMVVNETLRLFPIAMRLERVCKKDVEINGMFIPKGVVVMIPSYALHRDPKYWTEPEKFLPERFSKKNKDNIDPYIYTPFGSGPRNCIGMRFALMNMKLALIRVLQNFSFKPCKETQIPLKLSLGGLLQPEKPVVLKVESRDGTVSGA
# How it was run: (§2)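 Luminescent P450-Glo readout. Enzyme plus pro-luciferin substrate in manufacturer buffer (typically 100 mM KPO4); 15 min RT preincubation; 1x NADPH regenerating system, 30-45 min RT in the dark; detection reagent 30 min.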
# [14] = target: Cytochrome P450 2D6 (Homo sapiens) (UniProt P10635); test: qHTS for inhibitors of CYP2D6 against the NCATS DSHEA and TCM libraries (AID 1919972)
# Sequence of Cytochrome P450 2D6 (Homo sapiens) (P10635 whole entry, looked up): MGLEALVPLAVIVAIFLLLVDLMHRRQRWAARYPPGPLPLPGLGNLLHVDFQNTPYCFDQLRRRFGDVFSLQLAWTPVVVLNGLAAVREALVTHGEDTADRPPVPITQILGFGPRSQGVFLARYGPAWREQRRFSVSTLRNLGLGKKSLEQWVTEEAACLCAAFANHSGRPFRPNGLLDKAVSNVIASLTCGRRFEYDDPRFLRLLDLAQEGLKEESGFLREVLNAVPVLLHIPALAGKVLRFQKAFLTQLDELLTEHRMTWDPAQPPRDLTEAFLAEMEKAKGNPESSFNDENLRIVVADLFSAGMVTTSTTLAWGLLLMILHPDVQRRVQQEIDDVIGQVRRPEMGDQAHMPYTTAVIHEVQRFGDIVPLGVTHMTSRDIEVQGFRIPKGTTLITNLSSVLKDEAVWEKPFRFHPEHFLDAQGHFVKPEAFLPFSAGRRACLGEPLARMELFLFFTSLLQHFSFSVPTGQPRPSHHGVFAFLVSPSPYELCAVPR
# How it was run: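 Steps: enzyme plus luciferin substrate dispensed; test substances pinned; 15 min RT; 1x NADPH regenerating solution added, 30–45 min RT protected from light; detection reagent, 30 min RT; luminescence measured. Minus-enzyme wells as background.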
# [15] = target: Cytochrome P450 2C9 (Homo sapiens) (UniProt P11712); test: qHTS for inhibitors of CYP2C9 against the NCATS DSHEA and TCM libraries (AID 1919973); further: potency means the concentration at half of the fitted maximal effect
# Sequence of Cytochrome P450 2C9 (Homo sapiens) (P11712 whole entry, looked up): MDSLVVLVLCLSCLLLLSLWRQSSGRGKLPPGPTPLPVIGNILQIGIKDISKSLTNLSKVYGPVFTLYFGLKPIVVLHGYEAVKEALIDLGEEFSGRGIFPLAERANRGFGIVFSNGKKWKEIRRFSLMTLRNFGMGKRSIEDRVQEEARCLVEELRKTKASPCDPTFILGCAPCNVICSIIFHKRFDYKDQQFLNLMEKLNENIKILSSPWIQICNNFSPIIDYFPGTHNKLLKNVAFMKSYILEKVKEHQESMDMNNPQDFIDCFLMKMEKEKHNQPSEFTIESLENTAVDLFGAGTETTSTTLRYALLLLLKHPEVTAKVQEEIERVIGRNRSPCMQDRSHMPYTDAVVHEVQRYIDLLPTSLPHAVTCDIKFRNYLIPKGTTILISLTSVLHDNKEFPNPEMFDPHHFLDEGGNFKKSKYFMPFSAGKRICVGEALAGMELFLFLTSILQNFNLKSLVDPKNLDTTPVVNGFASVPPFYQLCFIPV
# How it was run: as §2
# [16] = target: Cytochrome P450 2C19 (Homo sapiens) (UniProt P33261); test: qHTS for inhibitors of CYP2C19 against the NCATS DSHEA and TCM libraries (AID 1919974);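 further: luminescence from luciferin released by CYP2C19 oxidation of a pro-luciferin substrate; potency means the concentration at half of the fitted maximal effect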
# Sequence of Cytochrome P450 2C19 (Homo sapiens) (P33261 whole entry, looked up): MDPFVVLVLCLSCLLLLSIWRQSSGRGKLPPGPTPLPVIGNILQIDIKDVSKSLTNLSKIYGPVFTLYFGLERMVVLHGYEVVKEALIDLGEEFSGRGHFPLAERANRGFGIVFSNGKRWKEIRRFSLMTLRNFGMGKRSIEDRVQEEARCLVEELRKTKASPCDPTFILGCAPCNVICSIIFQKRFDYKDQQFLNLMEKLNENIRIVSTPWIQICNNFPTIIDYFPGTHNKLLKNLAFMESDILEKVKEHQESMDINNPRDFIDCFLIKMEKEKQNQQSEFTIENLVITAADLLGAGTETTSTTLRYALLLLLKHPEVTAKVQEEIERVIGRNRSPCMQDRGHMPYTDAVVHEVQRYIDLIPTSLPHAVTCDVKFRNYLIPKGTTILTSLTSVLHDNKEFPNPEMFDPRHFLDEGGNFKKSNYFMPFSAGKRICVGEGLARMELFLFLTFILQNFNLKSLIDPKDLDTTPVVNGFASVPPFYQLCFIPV
# How it was run: as §2
# [17] = KB-3-1 P-gp reporter qHTS against the NCATS DSHEA and TCM libraries (AID 1919975)
# How it was run: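 KB-3-1 parental line, 1536-well qHTS: cells seeded, ~4 h attachment, pintool compound addition, ~72 h at 37C, then CellTiter-Glo, 30 min RT, luminescence. Concentration-response format.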
# [18] = target: Cytochrome P450 1A2 (Homo sapiens) (UniProt P05177); test: qHTS for inhibitors of CYPIA2 against the NCATS DSHEA and TCM libraries (AID 1919976); further: potency means the concentration at half of the fitted maximal effect
# Sequence of Cytochrome P450 1A2 (Homo sapiens) (P05177 whole entry, looked up): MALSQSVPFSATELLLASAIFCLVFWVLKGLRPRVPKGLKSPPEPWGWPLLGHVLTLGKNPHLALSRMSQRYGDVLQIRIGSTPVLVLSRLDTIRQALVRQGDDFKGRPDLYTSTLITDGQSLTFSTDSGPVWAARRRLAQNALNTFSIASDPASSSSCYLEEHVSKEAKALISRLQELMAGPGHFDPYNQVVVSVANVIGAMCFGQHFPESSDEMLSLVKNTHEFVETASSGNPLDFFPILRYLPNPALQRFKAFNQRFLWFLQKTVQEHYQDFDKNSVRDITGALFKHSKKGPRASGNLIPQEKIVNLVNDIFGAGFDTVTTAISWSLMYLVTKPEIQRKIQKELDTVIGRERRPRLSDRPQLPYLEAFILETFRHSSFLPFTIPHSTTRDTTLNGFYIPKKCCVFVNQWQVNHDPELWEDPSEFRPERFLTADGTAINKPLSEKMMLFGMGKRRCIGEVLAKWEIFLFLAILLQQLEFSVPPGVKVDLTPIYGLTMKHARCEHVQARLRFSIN
# How it was run: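 Human CYP1A2 with its pro-luciferin substrate in supplier buffer (typically 100 mM KPO4) was pre-incubated with compounds 15 min at RT. Reaction was started with 1x NADPH regeneration solution and run 30-45 min at RT in the dark, then luminescence was read after P450-Glo detection reagent (30 min RT).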
# [19] = qHTS Counterscreen for compound interference against the NCATS DSHEA and TCM libraries (AID 1919978); conditions: firefly luciferase detection reagent interference, luminescence;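 further: compounds preincubated with 1 µM D-luciferin or buffer before detection reagent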
# How it was run: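 Compounds, titrated from 19.5 nM to 39.8 uM final, were pinned onto 1 uM D-luciferin or plain 100 mM potassium phosphate. After 15 min at room temperature, luciferin detection reagent was added for 30 min before the luminescence read.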
compound,measurement,setting,value
CC(=O)O[C@@H]1C(O)C[C@@]2(C)C(CC[C@@H](C)C23Cc2c(O)cc4c(c2O3)CNC4=O)C1(C)C (stereo partly specified),Potency,[1],inactive
same,Potency,[2],inactive
same,Potency,[3],inactive
same,Potency,[4],inactive
same,Potency,[5],inactive
COc1cccc(OC)c1-c1ccc(C[C@H](NC(=O)c2c(Cl)cccc2Cl)C(=O)O)cc1,Potency,[1],inactive
same,Potency,[2],inactive
same,Potency,[3],inactive
same,Potency,[4],inactive
COc1cccc(OC)c1-c1nc(C(=O)N[C@@H](CC(C)C)C(=O)O)cn1-c1ccnc2cc(Cl)ccc12,Potency,[1],inactive
same,Potency,[2],inactive
same,Potency,[3],inactive
same,Potency,[4],inactive
CC(C)CC(=O)OC[C@@]1(O)C[C@@]23CC[C@H]4[C@@](C)(CCC[C@@]4(C)C(=O)O)[C@@H]2CC[C@@H]1C3,Potency,[1],inactive
same,Potency,[2],inactive
same,Potency,[3],inactive
same,Potency,[4],inactive
same,Potency,[5],inactive
CCCC(C(=O)O)c1c(C)nc2ccc(Cl)cc2c1-c1ccccc1 (stereo unspecified),outcome,[6],inactive
same,Potency,[1],inactive
same,Potency,[2],inactive
same,Potency,[3],inactive
same,Potency,[4],inactive
same,Potency,[5],inactive
same,Potency,[7],inactive
COc1cnc(-n2cnc(C)n2)c2[nH]cc(C(=O)C(=O)N3CCN(C(=O)c4ccccc4)CC3)c12,outcome,[6],inactive
same,Potency,[1],inactive
same,Potency,[2],inactive
same,Potency,[3],inactive
same,Potency,[4],inactive
same,Potency,[5],inactive
same,Potency,[7],inactive
COc1cc(O)c2c(c1Cl)CC(C)OC2=O (stereo unspecified),Potency,[1],inactive
same,Potency,[2],inactive
same,Potency,[3],inactive
same,Potency,[4],inactive
same,Potency,[5],inactive
CC(=O)O[C@@H]1C[C@@H](C)[C@](O)(CCC2=CC(=O)OC2)[C@@]2(C)CCCC(C)(C)C12 (stereo partly specified),outcome,[8],inactive
same,outcome,[9],inactive
same,outcome,[10],inactive
same,outcome,[11],inactive
same,outcome,[12],inactive
same,Potency,[1],inactive
same,Potency,[2],inactive
same,Potency,[3],inactive
same,Potency,[4],inactive
same,Potency,[5],inactive
same,Potency,[7],inactive
same,Potency,[13],4.47 µM (active)
same,outcome,[14],inactive
same,Potency,[15],8.91 µM (active)
same,Potency,[16],2.82 µM (active)
same,outcome,[17],inactive
same,Potency,[18],3.98 µM (active)
same,max response,[19],-1.72%
C/C(=C\CC/C(C)=C/CC[C@]1(C)CCc2cc(O)cc(C)c2O1)CC/C=C(\C)C(=O)O,Potency,[1],inactive
same,Potency,[2],inactive
same,Potency,[3],inactive
same,Potency,[4],4.62 µM (active)
same,Potency,[5],inactive
C[C@@H]1O[C@@H](O[C@H]2[C@H](O)[C@@H](O)[C@H](OC[C@H]3O[C@@H](OC(=O)[C@]45CCC(C)(C)C[C@H]4C4=CCC6[C@@]7(C)C[C@@H](O)[C@H](O)[C@@](C)(CO)C7[C@H](O)C[C@@]6(C)[C@]4(C)CC5)[C@H](O)[C@@H](O)[C@@H]3O)O[C@@H]2CO)[C@H](O)[C@H](O)[C@H]1O (stereo partly specified),Potency,[1],inactive
same,Potency,[2],inactive
same,"activity change, negative = inhibition",[3],0.345% [at 11.6 µM]
same,"activity change, negative = thiol reactive",[4],224% [at 11.5 µM]
same,"activity, negative = inhibition",[5],1.41% [at 11.6 µM]
CCC(C)/C=C(C)/C=C/C1=CC2=C(Cl)C(=O)C(C)(OC(C)=O)C(=O)C2=CN1C(CCC(=O)O)C(=O)O (stereo unspecified),Potency,[1],inactive
same,Potency,[2],inactive
same,Potency,[3],inactive
same,Potency,[4],0.367 µM (active)
COc1cc(C)c(C(=O)NC2C(C)OC(OC3CCC(C)C4C3C=C(C)C3/C(C)=C\CC/C(C)=C/C5(C)C=C(C(=O)O)C(C)CC56OC(=O)/C(=C(\O)C34C)C6=O)C(O)C2(C)O)c(O)c1 (stereo unspecified),Potency,[1],inactive
same,Potency,[2],inactive
same,outcome,[3],inactive [at 11.6 µM]
same,"activity change, negative = thiol reactive",[4],188% [at 11.5 µM]
same,"activity, negative = inhibition",[5],4.93% [at 11.6 µM]
CCc1cc(CC[C@]2(C3CCCC3)CC(O)=C(Cc3nc4nc(C)cc(C)n4n3)C(=O)O2)cc(CC)n1,Potency,[1],inactive
same,Potency,[2],inactive
same,Potency,[3],inactive
same,Potency,[4],inactive
CC(C)=CC[C@H]1O[C@]2(O)C([C@H]3CCC4[C@@]5(C)CC[C@H](O[C@@H]6O[C@H](CO)[C@H](O)[C@H](O[C@@H]7O[C@H](CO)[C@@H](O)[C@H](O)[C@H]7O)[C@H]6O[C@@H]6O[C@@H](C)[C@H](O)[C@@H](O)[C@H]6O)C(C)(C)C5CC[C@@]4(C)[C@]3(C)[C@H]2O)[C@@]1(C)O (stereo partly specified),Potency,[1],inactive
same,Potency,[2],inactive
same,"activity change, negative = inhibition",[3],0.583% [at 11.6 µM]
same,"activity change, negative = thiol reactive",[4],12.2% [at 11.5 µM]
same,"activity, negative = inhibition",[5],-2.88% [at 11.6 µM]
Cc1nc2ccccc2c(-c2ccc3c4c(ccnc24)CCO3)c1[C@H](OC(C)(C)C)C(=O)O,Potency,[1],inactive
same,Potency,[2],inactive
same,Potency,[3],inactive
same,Potency,[4],inactive
same,Potency,[5],inactive
O=C(O)c1cc(C(F)(F)F)ccc1N1CC[C@H](OCc2ccccn2)C1,outcome,[6],inactive
same,Potency,[1],inactive
same,Potency,[2],inactive
same,Potency,[3],inactive
same,Potency,[5],inactive
same,Potency,[7],inactive
C[C@@H]1O[C@@H](OC[C@H]2O[C@@H](OCc3ccccc3)[C@H](O)[C@@H](O)[C@@H]2O)[C@H](O)[C@H](O)[C@H]1O,Potency,[1],inactive
same,Potency,[2],inactive
same,Potency,[3],inactive
same,Potency,[4],5.19 µM (active)
same,Potency,[5],inactive
COC(=O)C1=CO[C@@H](O[C@@H]2O[C@H](CO)[C@@H](O)[C@H](O)[C@H]2O)[C@@H]2C(CO)=CC[C@H]12,outcome,[6],inactive
same,Potency,[1],inactive
same,Potency,[2],inactive
same,Potency,[3],inactive
same,Potency,[4],inactive
same,Potency,[5],inactive
same,Potency,[7],inactive
